# According to PubChem BioAssay (Tox21):
# Values without a mark were called inactive. Inconclusive results are not listed. A call without a number means that no potency is given here. The source made the active and inactive calls. Unless noted, calls follow the shape of the full dose curve.
# Tests used:
# [1] = Nuclear factor erythroid 2-related factor 2/antioxidant responsive element (Nrf2/ARE) small molecule agonists: qHTS cell viability counter screen in human keratinocytes (AID 1919968; active = well fitted curve in the direction sought with a large enough effect in the repeat runs; an effect the other way counts as inactive or inconclusive; also: nearly all actives have a fitted effect of over 55% in size; also: potency is read from the fitted curve at half-maximal effect)
# Outline: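 Seed 1,500 KeratinoSens cells per well, then incubate 5 h at 37 C/5% CO2. Add compounds in DMSO and incubate 23 h. Add CellTiter-Fluor, wait 1 h and read fluorescence.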
# [2] = Nuclear factor erythroid 2-related factor 2/antioxidant responsive element (Nrf2/ARE) small molecule agonists: luciferase reporter gene qHTS assay in human keratinocytes (AID 1919969); also: nearly all actives have a fitted effect of over 35% in size; also: potency is read from the fitted curve at half-maximal effect
# [3] = biological target: Gonadotropin-releasing hormone receptor (Homo sapiens) (UniProt P30968); assay: Human gonadotropin-releasing hormone receptor (GnRHR) small molecule agonists, calcium flux assay in GnRHR-HEK293 cells (AID 1920063); also: nearly all actives have a fitted effect of over 35% in size
# Outline: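 Cells: HEK293 stably expressing human GnRHR. Steps: overnight (18 h) culture, 1 h calcium dye loading at 37 C, compound addition, kinetic fluorescence read at 480/540 nm. Each compound tested at 15 concentrations in triplicate.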
# [4] = biological target: KiSS-1 receptor (Homo sapiens) (UniProt Q969F8); assay: Human kisspeptin (KISS1R) small molecule agonists, calcium flux assay in KISS1R-HEK293 cells (AID 1920064; active = well fitted curve in the direction sought with a large enough effect in the repeat runs; an effect the other way counts as inactive or inconclusive)
# Outline: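 Cells plated and incubated 18 h; dye added, 1 h at 37 C; compounds in DMSO pinned in; signal read at 480/540 nm every second for 3 min. Each compound tested at 15 concentrations in triplicate.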
# [5] = G protein-coupled receptor (GPCR) small molecule agonists, calcium flux assay: HEK293 wild type cell line counter screen (AID 1920065)
# Outline: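 Counter-screen of the Tox21 10K library for non-specific calcium release: dye-loaded cells received compounds in DMSO and were monitored by kinetic fluorescence (480/540 nm, 3 min). Fifteen concentrations, run in triplicate.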
# [6] = p53 small molecule agonists, cell-based qHTS assay with human liver microsomes: qHTS cell viability counter screen (AID 1963579); also: nearly all actives have a fitted effect of over 45% in size
# Outline: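 Cells carrying the p53 response-element beta-lactamase reporter are treated for 16 h at 37 C with test compounds in the presence of human liver microsomes and NADPH (both 0.5 mg/mL final); ATP-based CellTiter-Glo luminescence then reports viability.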
# [7] = p53 small molecule agonists, cell-based qHTS assay with rat liver microsomes: qHTS cell viability counter screen (AID 1963580); also: nearly all actives have a fitted effect of over 45% in size
# Outline: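 HCT-116 p53RE-bla, 4,000 cells/well, 5 h pre-incubation; cpd + rat liver microsomes 0.5 mg/mL + NADPH 0.5 mg/mL (final); 16 h, 37 C; CellTiter-Glo, 30 min RT; luminescence.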
# [8] = p53 small molecule agonists, cell-based qHTS assay: qHTS cell viability counter screen (AID 1963581); also: nearly all actives have a fitted effect of over 45% in size
# Outline: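 Cells: HCT-116 with p53 response element-driven beta-lactamase. Treatment: 16 h, 37 C, compounds in DMSO. Read: CellTiter-Glo luminescence after 30 min RT.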
# [9] = biological target: 5-hydroxytryptamine receptor 2A (Homo sapiens) (UniProt P28223); assay: 5-hydroxytryptamine receptor 2A (HTR2A) small molecule agonists, cell-based qHTS assay (AID 1963587); also: nearly all actives have a fitted effect of over 30% in size
# Outline: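 Kinetic calcium-flux fluorescence (2 min, 1 sec intervals) after compound addition in agonist mode. HTR2A-CHO cells were cultured 18 h, then dye-loaded 1 h at 37 C.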
# [10] = biological target: Muscarinic acetylcholine receptor M1 (Homo sapiens) (UniProt P11229); assay: Cholinergic receptor muscarinic 1 (CHRM1) small molecule agonists, cell-based qHTS assay (AID 1963589); also: nearly all actives have a fitted effect of over 35% in size
# Outline: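 Agonist-mode qHTS in CHO cells stably carrying human muscarinic M1. Intracellular calcium is tracked by fluorescence every second after compound transfer; each compound runs at 15 concentrations in three independent runs.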
# [11] = biological target: Beta-2 adrenergic receptor (Homo sapiens) (UniProt P07550); assay: Adrenergic beta2 receptor (ADRB2) small molecule antagonists, cell-based qHTS assay (AID 1963592); also: series mostly up to about 92 µM; nearly all actives have a fitted effect of over 50% in size
# Outline: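 Cells (CHO, stable ADRB2 overexpression) incubated 18-20hr at 37C; compounds added from DMSO; agonist mix (1nM isoproterenol, 100uM IBMX, 25uM Ro-20-1724) added; 0.5hr RT; d2-cAMP and anti-cAMP-cryptate added; 1hr RT; 665/615 nm read.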
# [12] = biological target: D(2) dopamine receptor (Homo sapiens) (UniProt P14416); assay: Dopamine D2 receptor (DRD2) small molecule agonists, cell-based qHTS assay (AID 1963594); also: nearly all actives have a fitted effect of over 35% in size
# Outline: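 cAMP accumulation in DRD2-HEK293 cells measured by HTRF after 1 h detection; compounds added 10 min before NKH477 (200nM […]) forskolin-analogue stimulation, 30 min at room temperature, with Ro20-1724 present at 0.1 mM final.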
# [13] = biological target: D(2) dopamine receptor (Homo sapiens) (UniProt P14416); assay: Dopamine D2 receptor (DRD2) small molecule antagonists, cell-based qHTS assay (AID 1963595; active = well fitted inhibition curve with a large enough effect in the signal ratio in the repeat runs, with a control signal flat; the % refers to the signal ratio; also: potency is read from the fitted curve at half-maximal effect)
# Outline: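 Stable D2 receptor HEK293 line, 24 h after seeding. Compound preincubated 10 min, then quinpirole (12 nM) with forskolin analogue NKH477 (200 nM), 30 min, room temperature. Detection by time-resolved FRET of cAMP.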
# [14] = biological target: 5-hydroxytryptamine receptor 2A (Homo sapiens) (UniProt P28223); assay: 5-hydroxytryptamine receptor 2A (HTR2A) small molecule antagonists, cell-based qHTS assay (AID 1963586); also: nearly all actives have a fitted effect of over 45% in size; also: potency is read from the fitted curve at half-maximal effect
# Outline: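 Antagonist-mode intracellular calcium assay: DOI (4 nM) added after 5 min compound pre-incubation at room temperature to dye-loaded HTR2A-CHO cells. Fluorescence followed for 3 min, sampled every second.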
# [15] = biological target: Muscarinic acetylcholine receptor M1 (Homo sapiens) (UniProt P11229); assay: Cholinergic receptor muscarinic 1 (CHRM1) small molecule antagonists, cell-based qHTS assay (AID 1963588); also: nearly all actives have a fitted effect of over 40% in size
# Outline: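 CHRM1-CHO calcium-flux assay, antagonist mode. Cells were seeded 18 h, dye-loaded 1 h at 37 C and given compound for 5 min at RT, then acetylcholine was added at 50nM. FDSS fluorescence was read 3 min; 15 concentrations, three runs.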
# [16] = cAMP Responsive Elements (CRE) small molecule agonists, cell-based qHTS assay (AID 1963590)
# Outline: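 Agonist mode qHTS in CRE-bla HEK 293T cells: compounds dosed from DMSO for 3 h at 37 C/5% CO2, followed by LiveBLAzer B/G FRET substrate for 2 h at room temperature.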
# [17] = cAMP Responsive Elements (CRE) small molecule antagonists, cell-based qHTS assay (AID 1963591; active = well fitted inhibition curve with a large enough effect in the signal ratio in the repeat runs, not every such curve was filed as active; the % refers to the signal ratio)
# Outline: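 Antagonist mode: test compounds are co-incubated with the adenylyl cyclase activator NKH477 (0.25 uM final) on CRE-bla HEK293T cells for 3 h at 37 °C, followed by LiveBLAzer substrate loading.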
# [18] = p53 small molecule agonists, cell-based qHTS assay (AID 1963582; active = well fitted activation curve with a large enough effect in the signal ratio in the repeat runs, not every such curve was filed as active; the % refers to the signal ratio)
# Outline: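 Quantitative HTS in p53RE-bla cells: after a 5 h settling period, compounds delivered in DMSO were left on cells for 16 h at 37 C, and reporter induction was measured as fluorescence following 2 h substrate loading.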
# [19] = biological target: Beta-2 adrenergic receptor (Homo sapiens) (UniProt P07550); assay: Adrenergic beta2 receptor (ADRB2) small molecule agonists, cell-based qHTS assay (AID 1963593);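 also: CHO cells stably overexpressing human ADRB2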
# Outline: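 CHO cells stably over-expressing ADRB2 were plated overnight at 37C, then dosed with compounds plus a stimulation mix containing 100uM IBMX and 25uM Ro-20-1724 for 0.5hr at room temperature. cAMP was measured by HTRF competition, 1hr.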
# Chain of Muscarinic acetylcholine receptor M1 (Homo sapiens) (P11229 whole entry, looked up): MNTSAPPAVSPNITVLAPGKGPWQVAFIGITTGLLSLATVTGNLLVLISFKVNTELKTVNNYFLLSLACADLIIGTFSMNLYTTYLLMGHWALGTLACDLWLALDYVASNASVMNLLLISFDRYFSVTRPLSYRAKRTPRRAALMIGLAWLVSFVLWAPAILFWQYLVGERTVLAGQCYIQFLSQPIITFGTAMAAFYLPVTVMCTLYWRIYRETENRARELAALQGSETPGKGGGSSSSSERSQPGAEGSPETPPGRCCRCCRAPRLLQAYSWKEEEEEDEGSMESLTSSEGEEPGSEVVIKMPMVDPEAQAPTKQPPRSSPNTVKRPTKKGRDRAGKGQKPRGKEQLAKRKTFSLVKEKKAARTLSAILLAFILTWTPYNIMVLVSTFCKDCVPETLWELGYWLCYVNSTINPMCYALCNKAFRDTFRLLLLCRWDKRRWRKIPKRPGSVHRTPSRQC
# Chain of Beta-2 adrenergic receptor (Homo sapiens) (P07550 whole entry, looked up): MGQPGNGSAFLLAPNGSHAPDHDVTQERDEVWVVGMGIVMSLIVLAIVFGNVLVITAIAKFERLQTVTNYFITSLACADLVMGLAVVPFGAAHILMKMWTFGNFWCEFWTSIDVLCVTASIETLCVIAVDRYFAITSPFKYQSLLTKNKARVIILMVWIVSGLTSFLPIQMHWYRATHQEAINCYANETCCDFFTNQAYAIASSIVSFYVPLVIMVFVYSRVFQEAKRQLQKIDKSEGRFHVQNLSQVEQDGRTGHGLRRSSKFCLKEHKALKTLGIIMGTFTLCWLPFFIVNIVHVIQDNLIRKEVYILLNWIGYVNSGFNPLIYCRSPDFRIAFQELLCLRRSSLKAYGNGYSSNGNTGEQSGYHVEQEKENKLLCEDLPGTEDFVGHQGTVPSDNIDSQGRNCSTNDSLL
# Chain of 5-hydroxytryptamine receptor 2A (Homo sapiens) (P28223 whole entry, looked up): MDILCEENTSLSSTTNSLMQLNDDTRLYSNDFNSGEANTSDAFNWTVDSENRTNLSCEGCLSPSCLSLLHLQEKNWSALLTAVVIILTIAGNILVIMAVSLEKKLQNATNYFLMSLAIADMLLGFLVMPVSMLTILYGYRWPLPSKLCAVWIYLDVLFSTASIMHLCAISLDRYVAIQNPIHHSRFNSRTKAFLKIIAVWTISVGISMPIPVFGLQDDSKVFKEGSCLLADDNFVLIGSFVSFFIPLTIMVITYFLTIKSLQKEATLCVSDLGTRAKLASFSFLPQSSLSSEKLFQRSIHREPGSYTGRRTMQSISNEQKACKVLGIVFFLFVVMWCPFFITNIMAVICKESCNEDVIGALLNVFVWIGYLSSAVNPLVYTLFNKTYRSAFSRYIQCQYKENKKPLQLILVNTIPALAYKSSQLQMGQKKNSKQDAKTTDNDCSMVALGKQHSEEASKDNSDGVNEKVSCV
# Chain of D(2) dopamine receptor (Homo sapiens) (P14416 whole entry, looked up): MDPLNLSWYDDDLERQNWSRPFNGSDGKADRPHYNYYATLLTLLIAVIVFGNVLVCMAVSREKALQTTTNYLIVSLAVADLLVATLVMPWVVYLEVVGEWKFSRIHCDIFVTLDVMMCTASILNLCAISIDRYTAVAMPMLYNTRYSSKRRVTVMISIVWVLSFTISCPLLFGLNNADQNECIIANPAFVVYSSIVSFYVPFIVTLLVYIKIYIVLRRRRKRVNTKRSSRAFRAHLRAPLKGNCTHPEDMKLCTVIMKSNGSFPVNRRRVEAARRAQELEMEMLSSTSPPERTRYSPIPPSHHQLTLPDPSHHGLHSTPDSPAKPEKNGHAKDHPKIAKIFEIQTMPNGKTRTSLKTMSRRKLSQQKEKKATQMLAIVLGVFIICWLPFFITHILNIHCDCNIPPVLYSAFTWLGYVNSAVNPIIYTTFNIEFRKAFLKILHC
# Chain of Gonadotropin-releasing hormone receptor (Homo sapiens) (P30968 whole entry, looked up): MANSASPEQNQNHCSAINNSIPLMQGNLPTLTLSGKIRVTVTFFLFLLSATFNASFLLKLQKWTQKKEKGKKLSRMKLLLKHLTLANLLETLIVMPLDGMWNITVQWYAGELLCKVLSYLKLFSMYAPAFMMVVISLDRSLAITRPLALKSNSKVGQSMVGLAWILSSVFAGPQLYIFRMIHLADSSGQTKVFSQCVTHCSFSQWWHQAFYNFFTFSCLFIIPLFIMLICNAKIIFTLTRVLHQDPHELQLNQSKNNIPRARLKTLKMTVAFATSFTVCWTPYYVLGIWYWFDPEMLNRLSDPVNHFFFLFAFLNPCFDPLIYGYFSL
# Chain of KiSS-1 receptor (Homo sapiens) (Q969F8 whole entry, looked up): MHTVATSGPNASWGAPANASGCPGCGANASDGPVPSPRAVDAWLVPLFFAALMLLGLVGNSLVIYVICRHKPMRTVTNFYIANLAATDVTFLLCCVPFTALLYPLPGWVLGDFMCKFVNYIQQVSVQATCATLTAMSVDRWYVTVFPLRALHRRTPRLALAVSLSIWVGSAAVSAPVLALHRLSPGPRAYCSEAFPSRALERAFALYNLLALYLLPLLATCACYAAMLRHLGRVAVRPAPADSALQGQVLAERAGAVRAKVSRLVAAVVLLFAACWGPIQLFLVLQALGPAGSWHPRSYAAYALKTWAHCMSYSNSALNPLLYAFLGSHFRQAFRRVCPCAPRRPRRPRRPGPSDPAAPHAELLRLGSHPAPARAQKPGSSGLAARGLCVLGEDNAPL
structure (smiles),measurement,setting,value
O=C1[C@H]2CCCC[C@H]2C(=O)N1CCCCN1CCN(c2nsc3ccccc23)CC1,Potency,[1],inactive
same,Potency,[2],inactive
same,Potency,[3],inactive
same,outcome,[4],inactive
same,outcome,[5],inactive
same,Potency,[6],inactive
same,Potency,[7],inactive
same,Potency,[8],inactive
same,Potency,[9],inactive
same,Potency,[10],inactive
same,Potency,[11],inactive
same,Potency,[12],inactive
same,Potency,[13],0.0027 µM (active)
CC(C)(C)C1CCC(=O)CC1,Potency,[1],inactive
same,Potency,[2],68.6 µM (active)
same,Potency,[3],inactive
same,outcome,[4],inactive
same,outcome,[5],inactive
same,Potency,[7],inactive
same,Potency,[8],inactive
same,Potency,[14],inactive
same,Potency,[9],inactive
same,Potency,[15],inactive
same,Potency,[10],inactive
same,Potency,[16],inactive
same,Potency,[17],inactive
same,Potency,[11],inactive
same,Potency,[12],inactive
same,Potency,[13],inactive
CN(C)CCC[C@@]1(c2ccc(F)cc2)OCc2cc(C#N)ccc21,Potency,[1],inactive
same,Potency,[2],inactive
same,Potency,[3],inactive
same,outcome,[4],inactive
same,outcome,[5],inactive
same,Potency,[6],inactive
same,Potency,[8],inactive
same,Potency,[18],inactive
same,Potency,[16],inactive
same,Potency,[17],inactive
same,Potency,[19],inactive
same,Potency,[12],inactive
same,Potency,[13],inactive
NC1[C@H]2CN(c3nc4c(cc3F)c(=O)c(C(=O)O)cn4-c3ccc(F)cc3F)C[C@@H]12 (stereo partly specified),Potency,[1],inactive
same,Potency,[2],inactive
same,Potency,[3],inactive
same,outcome,[4],inactive
same,outcome,[5],inactive
same,Potency,[6],inactive
same,Potency,[8],inactive
same,Potency,[11],inactive
same,Potency,[12],inactive
same,Potency,[13],inactive
CN[C@@H]1[C@H](O)[C@H](NC)[C@H]2O[C@@]3(O)C(=O)C[C@@H](C)O[C@H]3O[C@@H]2[C@H]1O,Potency,[1],inactive
same,Potency,[2],inactive
same,Potency,[3],inactive
same,outcome,[4],inactive
same,outcome,[5],inactive
same,Potency,[6],inactive
same,Potency,[7],inactive
same,Potency,[18],inactive
same,Potency,[16],inactive
same,Potency,[17],inactive
same,Potency,[11],inactive
same,Potency,[12],inactive
CC(C)(O)C(=O)c1ccccc1,Potency,[1],inactive
same,Potency,[2],inactive
same,Potency,[3],inactive
same,outcome,[4],inactive
same,outcome,[5],inactive
same,Potency,[6],inactive
same,Potency,[7],inactive
same,Potency,[18],inactive
same,Potency,[14],inactive
same,Potency,[9],inactive
same,Potency,[15],inactive
same,Potency,[10],inactive
same,Potency,[16],inactive
same,Potency,[17],inactive
same,Potency,[11],inactive
same,Potency,[12],inactive
same,Potency,[13],inactive
CCCCCCCCCCCCCCCCCCOCCO,"activity change, negative = cytotoxicity",[1],1.01% [at 19 µM]
same,"activity, positive = activation",[2],-0.745% [at 19 µM]
same,activity change,[3],"0.36% [at 11.8 µM, hits give high values]"
same,activation,[4],1.36% [at 15.8 µM]
same,activation,[5],0.568% [at 11.8 µM]
same,"activity change, negative = cytotoxicity",[6],-1.11% [at 13.5 µM]
same,"activity change, negative = cytotoxicity",[7],2.48% [at 13.5 µM]
same,"activity change, negative = cytotoxicity",[8],16.5% [at 13.5 µM]
same,"activity, negative = inhibition",[14],-22.3% [at 12.7 µM]
same,activation,[9],-2.03% [at 15.9 µM]
same,"activity, negative = inhibition",[15],-0.0015% [at 12.6 µM]
same,activation,[10],-0.156% [at 15.8 µM]
same,"activity change, negative = inhibition",[17],0.259% [at 18.9 µM]
same,"activity change, negative = inhibition",[11],-12.3% [at 19 µM]
same,"activity change, negative = inhibition",[13],-0.251% [at 18.9 µM]
N=C1C=CC(=C(c2ccc(N)cc2)c2ccc(N)cc2)C=C1,Potency,[1],27.3 µM (active)
same,Potency,[2],61.1 µM (active)
same,Potency,[3],inactive
same,outcome,[4],inactive
same,outcome,[5],inactive
same,Potency,[6],inactive
same,Potency,[8],inactive
same,Potency,[14],8.4 µM (active)
same,Potency,[15],inactive
same,Potency,[10],inactive
CCCOC(=O)c1ccc(N)cc1,Potency,[1],inactive
same,Potency,[2],inactive
same,Potency,[3],inactive
same,outcome,[4],inactive
same,outcome,[5],inactive
same,Potency,[7],inactive
same,Potency,[8],inactive
same,Potency,[9],inactive
same,Potency,[15],inactive
same,Potency,[10],inactive
same,Potency,[17],inactive
same,Potency,[11],inactive
same,Potency,[19],inactive
same,Potency,[12],inactive
same,Potency,[13],inactive
